Data reported in PubChem BioAssay (Tox21).
Values without a mark were called inactive. Results filed as inconclusive are left out. A call without a number means that no potency is given here. Calls of active or inactive are those of the source. Unless noted, calls come from the whole dose curve; as a rule, active = well fitted curve in the direction sought with a large enough effect in the repeat runs; inconclusive = weak or mixed curves; inactive = no such curve, though single readings can be large; an effect the other way counts as inactive or inconclusive.

Tests used:
[1] = qHTS assay to identify small molecule agonists of the hypoxia (HIF-1) signaling pathway - cell viability counter screen (AID 1224844; calls by dose curve; note: nearly all actives have a fitted effect of over 50% in size; note: potency is the fitted concentration of half-maximal effect)
Method in brief: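 HRE-bla ME-180 cells in medium with 0.5% dialyzed FBS were preincubated 5 hrs at 37C, exposed to compounds for 17 hrs, then viability was read as CellTiter-Glo luminescence after 30 min at room temperature, in the reporter wells.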

[2] = qHTS assay to identify small molecule agonists of H2AX - cell viability counter screen (AID 1224847; calls by dose curve; note: top concentration of the series differs between compounds; nearly all actives have a fitted effect of over 30% in size)
Method in brief: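 Counter-screen for viability: CellTiter-Glo ATP luminescence read after 3 h compound treatment (15-point titration, 0.76% DMSO final) of CHO-K1 cells at 37C, with 30 min room-temperature reagent incubation.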

[3] = qHTS RealTime-Glo MT Cell Viability Assay in HepG2 cells - 24 hour (AID 1224867); note: nearly all actives have a fitted effect of over 50% in size
Method in brief: (§1)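 Viability was tracked continuously by NanoLuc luminescence from prosubstrate reduced by living HepG2 cells, at successive time points over 40 h of compound exposure. Cells with reagent were preincubated 5 h at 37 °C before compound addition.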

[4] = qHTS RealTime-Glo MT Cell Viability Assay in HEK293 cells - 32 hour (AID 1224868); note: nearly all actives have a fitted effect of over 50% in size; note: potency is the fitted concentration of half-maximal effect
Method in brief: (§2)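 Viability tracked continuously by luminescence as live cells reduce a prosubstrate for NanoLuc; HEK293 cells preincubated 5 h, compound-treated at 37 C, and read at 0, 8, 16, 24, 32 and 40 h.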

[5] = A CellTox Green Cytotoxicity Assay to monitor cytotoxicity in HEK293 cells - 0 hour (AID 1224869); note: nearly all actives have a fitted effect of over 50% in size
Method in brief: (§3)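 HEK293 cells premixed with CellTox Green dye were seeded at 600 cells/well and left 5 h at 37 C/5% CO2 before pin transfer of 23 nL compound in DMSO. Fluorescence from dye bound to dead-cell DNA was read during 40 h treatment.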

[6] = A CellTox Green Cytotoxicity Assay to monitor cytotoxicity in HEK293 cells - 40 hour (AID 1224871); note: nearly all actives have a fitted effect of over 45% in size
Method in brief: as §3

[7] = qHTS RealTime-Glo MT Cell Viability Assay in HepG2 cells - 8 hour (AID 1224873); note: nearly all actives have a fitted effect of over 55% in size
Method in brief: (§4)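 HepG2 cells mixed with RealTime-Glo MT reagents (NanoLuc plus cell-permeant prosubstrate) were seeded at 600 cells/well, incubated 5 h at 37 C/5% CO2, then pinned with compounds in DMSO; nonlytic luminescence tracked viability during 40 h treatment.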

[8] = qHTS RealTime-Glo MT Cell Viability Assay in HEK293 cells - 40 hour (AID 1224874); conditions: RealTime-Glo luminescence; max response: active compounds read low; note: nearly all actives have a fitted effect of over 50% in size; note: potency is the fitted concentration of half-maximal effect
Method in brief: (§5)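 HEK293 cells mixed with RealTime-Glo reagents (NanoLuc plus cell-permeant prosubstrate) at 600 cells/well, preincubated 5 h at 37 C/5% CO2, then given 23 nL compound in DMSO. Nonlytic luminescence from viable cells was read at 0, 8, 16, 24, 32 and 40 h.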

[9] = A CellTox Green Cytotoxicity Assay to monitor cytotoxicity in HEK293 cells - 24 hour (AID 1224875); note: nearly all actives have a fitted effect of over 45% in size
Method in brief: as §3

[10] = A CellTox Green Cytotoxicity Assay to monitor cytotoxicity in HepG2 cells - 16 hour (AID 1224876); note: nearly all actives have a fitted effect of over 45% in size; note: potency is the fitted concentration of half-maximal effect
Method in brief: (§6)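 HepG2 cells were seeded together with the CellTox Green dye at 600 cells/well, left 5 h at 37 C/5% CO2, then given compounds in DMSO. Fluorescence from dye bound to dead-cell DNA was read repeatedly over 40 h of treatment at 37 C.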

[11] = qHTS RealTime-Glo MT Cell Viability Assay in HepG2 cells - 32 hour (AID 1224877); note: nearly all actives have a fitted effect of over 55% in size
Method in brief: as §1

[12] = A CellTox Green Cytotoxicity Assay to monitor cytotoxicity in HepG2 cells - 24 hour (AID 1224878); note: nearly all actives have a fitted effect of over 45% in size; note: potency is the fitted concentration of half-maximal effect
Method in brief: as §6

[13] = qHTS RealTime-Glo MT Cell Viability Assay in HEK293 cells - 0 hour (AID 1224880)
Method in brief: as §5

[14] = qHTS RealTime-Glo MT Cell Viability Assay in HEK293 cells - 16 hour (AID 1224872); note: nearly all actives have a fitted effect of over 50% in size; note: potency is the fitted concentration of half-maximal effect
Method in brief: as §2

[15] = A CellTox Green Cytotoxicity Assay to monitor cytotoxicity in HepG2 cells - 40 hour (AID 1224879); note: nearly all actives have a fitted effect of over 40% in size; note: potency is the fitted concentration of half-maximal effect
Method in brief: as §6

[16] = qHTS assay to identify small molecule agonists of H2AX (AID 1224845; active = well fitted activation curve with a large enough effect in the signal ratio in the repeat runs, not every such curve was filed as active; the % refers to the signal ratio)
Method in brief: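 Wild-type CHO-K1 cells plated overnight, then exposed 3 hr at 37C to compounds at 15 concentrations (0.76% DMSO). Lysed, then HTRF anti-pH2AX(S139)-cryptate/anti-H2AX-d2 detection after 24 hr at room temperature; emissions 665 and 620 nm.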

[17] = qHTS assay to identify small molecule agonists of the hypoxia (HIF-1) signaling pathway (AID 1224846; active = well fitted activation curve with a large enough effect in the signal ratio in the repeat runs, not every such curve was filed as active; the % refers to the signal ratio)
Method in brief: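 HRE-bla ME-180 cells (beta-lactamase reporter under hypoxia response element) were plated at 2,000 cells/well in medium with 0.5% dialyzed FBS, rested 5 hrs, then given compounds in DMSO for 17 hrs at 37C, 5% CO2. Reporter induction was read with CCF4-AM FRET substrate.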

[18] = qHTS RealTime-Glo MT Cell Viability Assay in HepG2 cells - 40 hour (AID 1224870); note: nearly all actives have a fitted effect of over 50% in size
Method in brief: as §4

[19] = qHTS assay to identify small molecule agonists of the estrogen related receptor (ERR) signaling pathway from Tox21 library (AID 1224849; calls by dose curve; note: nearly all actives have a fitted effect of over 15% in size); conditions: ERR reporter cell line, ONE-Glo luciferase, 18 h; at 92.4 µM (top of the series) unless noted
Method in brief: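 ERR reporter cell line (NTP) seeded, rested 6 h at 37 C/5% CO2, then pinned with Tox21 compounds in DMSO. After 18 h at 37 C, ONE-Glo luciferase luminescence was read following 30 min at room temperature.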

[20] = qHTS assay to identify small molecule antagonists of the estrogen related receptor (ERR) signaling pathway from Tox21 library (AID 1224848); note: nearly all actives have a fitted effect of over 50% in size
Method in brief: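 Cells: ERR line, 2,000/well; 6 h preincubation 37 C/5% CO2. Cpd in DMSO via pin tool; 18 h, 37 C. ONE-Glo, 30 min RT, luminescence.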

For O=C(/C=C/c1ccc(O)c(O)c1)O[C@@H]1C[C@](O)(C(=O)O)C[C@@H](O)[C@H]1O, the Potency [1] was “inactive”, the Potency [2] was “inactive” and the Potency [3] was “inactive”. The Potency [4] was “inactive”, the Potency [5] was “inactive” and the Potency [6] was “inactive”. The Potency [7] was “inactive”, the max response [8] was -3.27% and the Potency [9] was “inactive”. For the same compound, the Potency [10] was “inactive”, the Potency [11] was “inactive” and the Potency [12] was “inactive”. For the same compound, the Potency [13] was “inactive”.
In the case of CN1CCN(C2=Nc3cc(Cl)ccc3Nc3ccccc32)CC1, the Potency [1] is reported as “inactive”, the Potency [5] is reported as “inactive” and the Potency [6] is reported as “inactive”. The Potency [14] was “inactive”, the Potency [7] was “inactive” and the Potency [9] was “inactive”. The Potency [10] was “inactive”, the Potency [12] was 23.9 µM (active) and the Potency [15] was 23.9 µM (active).
In the case of CCOC(=O)[C@H](CCc1ccccc1)N[C@H]1CCc2ccccc2N(CC(=O)O)C1=O, the Potency [1] is reported as “inactive”, the Potency [5] is reported as “inactive” and the Potency [10] is reported as 26.8 µM (active). The Potency [12] was 26.8 µM (active) and the Potency [15] was 26.8 µM (active).
For CCN1CCC[C@H]1CNC(=O)c1c(OC)ccc(Br)c1OC, the Potency [16] was “inactive”, the outcome [17] was “inactive” and the Potency [2] was “inactive”. For the same compound, the Potency [4] was “inactive”, the Potency [5] was “inactive” and the Potency [6] was “inactive”. For the same compound, the Potency [14] was “inactive”, the Potency [7] was “inactive” and the max response [8] was 12.2%. The Potency [9] was “inactive”, the Potency [10] was “inactive” and the Potency [12] was “inactive”. The Potency [15] was “inactive” and the Potency [13] was “inactive”.
With CCCCOC(O)CC (centres undefined) the Potency [16] was “inactive”, the outcome [17] was “inactive” and the Potency [3] was “inactive”. The Potency [4] was “inactive”, the Potency [5] was “inactive” and the Potency [18] was “inactive”. For the same compound, the Potency [6] was “inactive”, the Potency [14] was “inactive” and the Potency [7] was “inactive”. The max response [8] was 3%, the Potency [9] was “inactive” and the Potency [10] was “inactive”. The Potency [11] was “inactive”, the Potency [12] was “inactive” and the Potency [15] was “inactive”. The Potency [13] was “inactive”.
For c1ccc(OCc2ccc(CCCN3CCOCC3)cc2)cc1, the Potency [1] was “inactive”, the activity change, positive = activation [19] was -24.5% [at 42.5 µM] and the Potency [3] was “inactive”. The Potency [5] was “inactive”, the Potency [18] was “inactive” and the Potency [6] was “inactive”. For the same compound, the Potency [7] was “inactive”, the Potency [8] was 21.3 µM (active) and the Potency [9] was “inactive”. For the same compound, the Potency [11] was “inactive”, the Potency [15] was 21.3 µM (active) and the Potency [13] was “inactive”.
With O=S1(=O)N=C(O)c2ccccc21 the Potency [16] was “inactive”, the outcome [17] was “inactive” and the Potency [2] was “inactive”. For the same compound, the Potency [3] was “inactive”, the Potency [5] was “inactive” and the Potency [18] was “inactive”. The Potency [14] was “inactive”, the Potency [7] was “inactive” and the max response [8] was 2.61%. For the same compound, the Potency [9] was “inactive”, the Potency [10] was “inactive” and the Potency [11] was “inactive”. The Potency [12] was “inactive” and the Potency [13] was “inactive”.
In the case of CCOc1cc(OCC)c(C(=O)CCC(=O)O)cc1OCC, the Potency [1] is reported as “inactive”, the Potency [3] is reported as “inactive” and the Potency [4] is reported as “inactive”. For the same compound, the Potency [5] was “inactive”, the Potency [6] was “inactive” and the Potency [14] was “inactive”. The Potency [7] was “inactive”, the max response [8] was 3.3% and the Potency [9] was “inactive”. The Potency [10] was “inactive”, the Potency [11] was “inactive” and the Potency [12] was “inactive”. For the same compound, the Potency [15] was “inactive” and the Potency [13] was “inactive”.
In the case of C=Cc1c(C)c2cc3[nH]c(cc4nc(cc5nc(cc1[nH]2)C(C)=C5CCC(=O)O)C(CCC(=O)O)=C4C)c(C)c3C=C, the Potency [1] is reported as 19 µM (active), the activity change, positive = activation [19] is reported as -18% [at 42.5 µM] and the Potency [3] is reported as “inactive”. For the same compound, the Potency [4] was “inactive”, the Potency [5] was “inactive” and the Potency [18] was “inactive”. For the same compound, the Potency [6] was “inactive”, the Potency [14] was “inactive” and the Potency [7] was “inactive”. The max response [8] was -11.2%, the Potency [9] was “inactive” and the Potency [10] was “inactive”. For the same compound, the Potency [11] was “inactive” and the Potency [13] was “inactive”.
In the case of O=C(Nc1ccccc1)OCC(CN1CCCCC1)OC(=O)Nc1ccccc1 (centres undefined), the Potency [2] is reported as “inactive”, the Potency [3] is reported as “inactive” and the Potency [4] is reported as 21.3 µM (active). The Potency [5] was “inactive”, the Potency [18] was “inactive” and the Potency [6] was “inactive”. For the same compound, the Potency [9] was “inactive”, the Potency [10] was “inactive” and the Potency [11] was “inactive”. The Potency [13] was “inactive”.
In the case of O=C(O)/C=C/c1cnc[nH]1, the Potency [16] is reported as “inactive”, the Potency [2] is reported as “inactive” and the Potency [3] is reported as “inactive”. The Potency [5] was “inactive”, the Potency [18] was “inactive” and the Potency [6] was “inactive”. For the same compound, the Potency [14] was “inactive”, the Potency [7] was “inactive” and the max response [8] was -5.16%. For the same compound, the Potency [9] was “inactive”, the Potency [10] was “inactive” and the Potency [11] was “inactive”. For the same compound, the Potency [12] was “inactive”, the Potency [15] was “inactive” and the Potency [13] was “inactive”.
With OC(CCN1CCCCC1)(c1ccccc1)C1CCCCC1 (centres undefined) the Potency [16] was “inactive”, the Potency [20] was “inactive” and the activity change, positive = activation [19] was 2.3% [at 42.5 µM]. The Potency [5] was “inactive”, the Potency [18] was “inactive” and the Potency [6] was “inactive”. The Potency [14] was “inactive”, the Potency [7] was “inactive” and the max response [8] was -21.9%. The Potency [9] was “inactive”, the Potency [10] was “inactive” and the Potency [11] was “inactive”. For the same compound, the Potency [12] was “inactive” and the Potency [13] was “inactive”.
In the case of CCCCOc1ccc(CC(=O)NO)cc1, the Potency [2] is reported as “inactive”, the Potency [3] is reported as “inactive” and the Potency [5] is reported as “inactive”. The Potency [6] was “inactive”, the Potency [14] was 2.68 µM (active) and the Potency [7] was “inactive”. The Potency [9] was “inactive”, the Potency [12] was “inactive” and the Potency [13] was “inactive”.
